# Where “and” joins values, the source holds several entries; their conditions need not be identical. Equal entries are not always repeated. Records with an inconclusive call do not appear. Values without a mark were called inactive. Calls of active or inactive are those of the source. The call rests on the fitted dose curve; in most records, active means well fitted cell-killing curve with a large enough effect in the repeat runs; inconclusive means weak or mixed curves, or effect the other way; inactive means flat fitted curve, though single readings scatter.
# Assay: Human pregnane X receptor (PXR) small molecule agonists, qHTS cell viability counter screen (AID 1346977); further: nearly all actives have a fitted effect of over 50% in size
# Settings: PXR-Luc HepG2 viability, CellTiter-Fluor, 24 h; series mostly up to 92.4 µM; activity change, negative = cytotoxicity: at the top concentration
# Text: U.S. Tox21 Program National Center for Advancing Translational Sciences [NCATS] NIH Chemical Genomics Center [NCGC] U.S. Environmental Protection Agency [EPA] National Institutes of Environmental Health Sciences [NIEHS] National Toxicology Program [NTP] U.S. Food and Drug Administration [FDA] Tox21 Assay Overview: The human pregnane X receptor (hPXR) regulates the expression of several drug metabolizing enzymes and induction of these proteins is a major mechanism for developing drug resistance in cancer. One such key enzyme catalyzing the drug metabolism is cytochrome P450 3A4 (CYP3A4). Changes in CYP3A4 expression affect drug metabolism, thereby reducing the therapeutic efficacy and altering toxicological response to a drug and which finally causes adverse drug interaction. To screen Tox21 libraries for compounds that activate hPXR-mediated CYP3A4 gene expression, PXR-Luc HepG2 cells were used. Also cytotoxicity of the compounds was tested in parallel by measuring the cell viability using CellTiter-Fluor assay system in the same wells.
# Tox21 Assay Protocol Summary: PXR-Luc HepG2 cells were dispensed at 2,000 per well in 5uL of assay medium containing 5% charcoal-stripped FBS into white solid bottom 1536-well plates (Corning Life Sciences, Corning, NY) using a Multidrop Combi (Thermo Scientific, Waltham, MA) dispenser. The assay plates were incubated at 37 C and 5% CO2 for 5hr, and then 23nL of compounds dissolved in DMSO and positive control were transferred using a Pintool station (Wako, San Diego, CA). The assay plates were incubated at 37C and 5% CO2 for 24hr. For cytotoxicity read, after 23hr incubation at 37C, 1uL CellTiter-Fluor reagent (Promega Corporation, Madison, WI) was added to each well of the assay plates using Flying Reagent Dispenser (FRD, Aurora Discovery, San Diego, CA). After 1hr incubation at 37C and 5% CO2, the fluorescence signal was quantified using a ViewLux plate reader (PerkinElmer, Shelton, CT).
# On the % scale 0 is the no-effect control and ±100 the full control effect; potency means the concentration at half of the fitted maximal effect.
SMILES,Potency,"activity change, negative = cytotoxicity"
O=C(O)CCCOc1ccc(Cl)cc1Cl,inactive,–
CCSCc1ccccc1OC(=O)NC,–,14.3%
C[C@@H]1C[C@@H]([C@H](O)CC2CC(=O)NC(=O)C2)C(=O)[C@@H](C)C1,342 nM (active) and 1.22 µM (active) and 1.19 µM (active),–
C=CC(=O)OCC,–,-0.888%
CCOP(=S)(OCC)SCSc1cc(Cl)ccc1Cl,–,12.7%
CCCCCBr,–,-2.01%
COC1=CC(=O)O[C@@H](/C=C/c2ccc3c(c2)OCO3)C1,–,21.2%
N#CC1(N=NC2(C#N)CCCCC2)CCCCC1,–,6.26%
CCC1(C2=NCCN2)Cc2ccccc2O1 (stereo not given),–,-8.61% [at 42.5 µM]
NCCc1cc(O)c(O)cc1O,–,-18.8% [at 42.5 µM]
CN[C@@H](C)[C@H](O)c1ccccc1,–,-0.788% [at 42.5 µM]
C1CCNCC1,–,-3.06%
Clc1ccccc1,26.9 µM (active),–
NNCCO,–,-0.026%
CCCCCl,–,-1.03%
CC(Oc1cccc(Cl)c1)C(=O)O (stereo not given),–,7.15%
O=C(O)C(Cl)(Cl)Br,–,29%
CCCCC(CC)CO[N+](=O)[O-] (stereo not given),–,-0.513%
CCCBr,–,-8.56%
CCC(=O)O[C@@H]1C=C2CCC3C(CCC4(C)C3CC[C@@H]4OC(=O)CC)C2CC1 (stereo not given in full),–,1.39% [at 42.5 µM]

SMILES,Potency,"activity change, negative = cytotoxicity"
O=C(O)c1cc(Cl)ccc1Cl,–,8.18%
CC1(C)[C@H](C(=O)O[C@H](C#N)c2cccc(Oc3ccccc3)c2)[C@@H]1C=C(Br)Br,inactive,–
CCOP(=O)(SC(C)CC)N1CCSC1=O (stereo not given),–,14.5%
O=S(=O)(Cl)Cl,–,22.7%
Oc1cccc(Cl)c1,–,-0.595%
CCC1CCC(=O)O1 (stereo not given),–,-1.81%
C=CCc1ccc(OC(=O)Cc2ccccc2)c(OC)c1,–,5.15%
C=CCc1ccccc1O,–,7.48%
Cc1ccccc1,–,1.07%
CC(C)[C@@H](C(=O)O[C@@H](C#N)c1cccc(Oc2ccccc2)c1)c1ccc(Cl)cc1,inactive,–
CCCN(CCOc1c(Cl)cc(Cl)cc1Cl)C(=O)n1ccnc1,50.1 µM (active),–
C[N+]1(CCC(C(N)=O)(c2ccccc2)c2ccccc2)CCCCC1,–,13.1% [at 42.5 µM]
COc1ccccc1N1CCNCC1,–,-0.138% [at 42.5 µM]
CCCCC1C(=O)NC(=O)N(C2CCCCC2)C1=O (stereo not given),–,10.5% [at 42.5 µM]
C=C(Cl)Cl,–,8.81%
COc1ccc(C(O)(c2cncnc2)C2CC2)cc1 (stereo not given),–,12.7%
COC(=O)C1(O)c2ccccc2-c2ccccc21,–,17.3%
CC(=O)NNc1ccccc1,–,-10.2%
CC(C)(C)NCC(O)c1ccccc1Cl (stereo not given),–,-6.42% [at 42.5 µM]
C=CCSSCC=C,–,23.6%

# — PubChem BioAssay (Tox21)
